# Experimental data reported in PubChem BioAssay (NCI).
# About 83,000 compounds went through this panel and 20% of them were active in at least one assay; those are over-represented in the sample as a whole.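 96-well plates, one dose, 48 hours. Percent growth reported; active if below 10.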 Activity calls are given as the source filed them.
# System: HL-60(TB) leukemia
# Test: NCI-60 one-dose screen, 48 h (100 = growth as untreated, 0 = no growth, -100 = all killed)
# Conditions: 10 µM unless noted
row,SMILES,growth
1,O=C(CSc1nc2sc3c(c2c(=O)n1-c1ccc(Cl)cc1)CCCC3)NNC(=O)Nc1cccc(C(F)(F)F)c1,2.24% (active)
2,CS(=O)(=O)Nc1cc(-c2ccc3ncc(C#N)c(NCc4cccc(F)c4)c3c2)cnc1Cl,4.11% (active)
3,COc1cc(N=Cc2sc(Nc3nccs3)nc2O)cc(OC)c1OC,82.8% (inactive)
4,O=C(CSc1nnc(-c2ccc(Cl)cc2)n1-c1ccccc1)Nc1cccc(F)c1,71.7% (inactive)
5,N#Cc1c(-c2cccs2)c(C#N)c(=O)n(Cc2nc3ccccc3[nH]2)c1N,108% (inactive)
6,O=[N+]([O-])c1ccc(-c2nnc(SCc3ccc(O)c4ncccc34)n2-c2ccccc2)cc1,32.5% (inactive)
7,COc1ccc(C2CC(c3cccc(OCCCCOc4cccc(C5=NN(C(C)=O)C(c6ccc(OC)cc6)C5)c4)c3)=NN2C(C)=O)cc1 (stereo not drawn),46.2% (inactive)
8,COc1cccc2c1CN(C(=O)c1ccc(O)c(C(=O)N3Cc4ccc(OCCC[P+](c5ccccc5)(c5ccccc5)c5ccccc5)cc4C3)c1)C2,41.3% (inactive)
9,O=C1NC(=O)c2c1c1c3ccccc3ccc1c1[nH]c3ccccc3c21,16.8% (inactive)
10,Cc1ccc2c(n1)C(=O)C(Cl)=C(Nc1cccc(C)c1C)C2=O,-23.2% (active)
11,O=C(Nc1ccc(N=Cc2c(O)[nH]c3ccccc23)cc1)Nc1nccs1,42% (inactive)
12,Cc1cc(-c2ccc(Cl)cc2)n(Cc2nnc(SCC(=O)Nc3ccc(S(N)(=O)=O)cc3)n2-c2ccc([N+](=O)[O-])cc2)n1,76.8% (inactive)
13,Nc1ccc(-c2nnc(SCc3ccc(O)c4ncccc34)n2-c2ccccc2)cc1,11.5% (inactive)
14,O=C1Nc2ccccc2Oc2ccc(S(=O)(=O)CC3CO3)cc21 (stereo not drawn),0.252% (active)
15,NC(N)=Nc1ccc(Oc2cccc(NC(N)=Nc3ccc(Cl)c(C(F)(F)F)c3)c2)cn1,0.375% (active)
16,CC/C(=C(/c1ccc(Cl)cc1)c1ccc(OCCN)cc1)c1ccccc1,43.4% (inactive)
17,CCOc1ccccc1NC1=C(Cl)C(=O)c2nc(C)ccc2C1=O,-36.8% (active)

row,SMILES,growth
1,COc1ccc(COc2ccc(/C=C3\C(=O)Nc4ccccc43)cc2OC)cc1,115% (inactive)
2,C#CCn1cc(/C=N/Nc2nc(-c3ccc(Br)cc3)cs2)c2ccccc21,107% (inactive)
3,Nc1cc(F)ccc1NC(=O)c1ccc(NC(=O)C/C=C/c2cccnc2)cn1,11.3% (inactive)
4,C=C(C)[C@@H]1CC[C@]2(C(=O)N3CCN(C)CC3)CC[C@]3(C)[C@H](CC[C@@H]4[C@@]5(C)CC[C@H](OP(=O)(OCC)OCC)C(C)(C)[C@@H]5CC[C@]43C)[C@@H]12,42.2% (inactive)
5,N#Cc1cnc2ccc(-c3cnc(N)nc3)cc2c1N1CCc2cc(F)c(Cl)cc21,-11.7% (active)
6,O=S(=O)(Oc1ccc(-c2cn3ccoc3n2)cc1)c1cccc(C(F)(F)F)c1,105% (inactive)
7,O=C(NNc1nc2cc(F)c(F)cc2n2cccc12)c1cnccn1,3.67% (active)
8,COC(=O)c1ccc(NC2=C(Cl)C(=O)C(C)=C(C)C2=O)cc1,41.3% (inactive)
9,CCOP(=O)(OCC)OC[C@]12CCC(C)(C)C=C1[C@H]1CC[C@@H]3[C@@]4(C)CC[C@H](OP(=O)(OCC)OCC)C(C)(C)[C@@H]4CC[C@@]3(C)[C@]1(C)CC2,-22.1% (active)
10,CC1OC(O[C@@H]2C(O)C(CO)OC(O[C@H]3COC(O[C@H]4CC[C@]5(C)[C@H]6CC[C@]78OC[C@@]9(CC[C@](C)(C=O)C[C@H]97)[C@H](O)C[C@@]8(C)[C@]6(C)CC[C@H]5C4(C)C)[C@@H](OC4OC(CO)[C@@H](O)[C@@H](O)[C@@H]4O)[C@@H]3O)[C@H]2OC2OC[C@@H](O)[C@@H](O)[C@@H]2O)[C@@H](O)[C@@H](O)[C@H]1O (stereo partly drawn),-60.5% (active)
11,O=C1C(N2CCN(c3ccccc3)CC2)=C(Cl)C(=O)c2ncccc21,4.34% (active)
12,OC1CCN(CCCOc2c3ccccc3nc3c2oc2ccccc23)CC1,6.8% (active)
13,CCO/C=N/C1=C(C#N)C(c2ccc(F)cc2)c2sc3c(CC)cccc3c2O1 (stereo not drawn),-19.1% (active)
14,CN(C)CCCNc1c2ccc(Cl)cc2nc2c1oc1ccccc12,-1.28% (active)
15,O=C(CN1CCN(c2cc(=O)[nH]c3ccc(F)cc23)CC1)N(c1ccccc1)c1ccccc1,106% (inactive)
16,COc1ccc(S(=O)(=O)NCCCNc2nccc(-n3cnc4ccccc43)n2)cc1,110% (inactive)
